Compounds without any hit were thinned out: in the full panel of roughly 83,000, 20% have a hit.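 Interpretation: 100, growth as untreated; towards 0, rising growth inhibition; 0, no net growth; 0 to -100, cell death. Compounds scoring below 10 were considered active.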 Values without a mark were called inactive. Calls of active or inactive are those of the source.
tested on: BT-549 breast; assay: NCI-60 one-dose screen, 48 h (100 = growth as untreated, 0 = no growth, -100 = all killed); conditions: 10 µM unless noted
Procedure: Growth inhibition of the BT-549 human tumor cell line is measured as a screen for anti-cancer activity. Cells are grown in 96 well plates and exposed to the test compound for 48 hours. Compounds are tested at a single concentration, which is 10^-5 M for most compounds. The reported endpoint is percent growth (GI% or GIPRCNT), where numbers from 0 - 100% represent growth inhibition, and numbers from -100% - 0 represent cell death. For example, a value of 40 represents 60% growth inhibition. A value of 0 means no net growth occurred over the course of the experiment. A value of -40 indicates 40% of cells at the beginning of the experiment died by the end of the experiment. A value of -100 means all cells are dead at the end of the experiment.
NCI-60 Human Tumor Cell Lines Screen was performed using the standard one-dose NCI protocol, which is described in more detail at https://dtp.cancer.gov/discovery_development/nci-60/default.htm.
Compounds with GIPRCNT values below 10 were considered active. Activity score was based on GIPRCNT using the following formula: […]
Score is 0 for GIPRCNT values of 100 or above, 50 for GIPRCNT values of 0, and 100 for GIPRCNT values of -100.

First: COc1ccc(-c2c3c(N)nc(-c4ccncc4)nc3nc3c2c(C)nn3-c2ccccc2)cc1
Second: COc1ccc(C2=NN(C(C)=O)C(c3cccc(Nc4ccnc5cc(Cl)ccc45)c3)C2)cc1 (stereo not given)
The growth of the first is higher: 87.1% for the first, 50.4% for the second.

Going from `O=C(Nc1ccc2c(c1)C(=O)c1ccccc1-2)c1ccccc1` to `Cc1ccc(C(NC(=O)c2ccccc2)c2ccc3cccnc3c2O)cc1` (stereo not given), the growth falls from 104% to 25.5%.

Going from `CCCCCCCCN(CCO)CCCCCCCC` to `N#Cc1c(-c2ccccc2)cc(-c2ccccc2)n(CCCCCCC(=O)O)c1=O`, the growth falls from 106% to 101%.

Compared with `CCSc1nc(-c2ccc(F)cc2)c(C#N)c(=O)[nH]1`, `CSc1nc(Nc2ccc(S(=O)(=O)Nc3ccon3)cc2)c(C#N)c(-c2ccc(Cl)cc2)n1` is lower in growth: 105% for the first, 90.5% for the second.

First: OC(c1cc(-c2cccc(Cl)c2)nc2ccccc12)C1CCCCN1 (stereo not given)
Second: c1ccc(-c2nc(Nc3nccnn3)c3ccccc3n2)cc1
The growth of the first is lower: 67% for the first, 99.1% for the second.

Going from `Nc1nc(Nc2ccccc2SSc2ccccc2Nc2nc(N)nc(C(Cl)(Cl)Cl)n2)nc(C(Cl)(Cl)Cl)n1` to `c1ccc(N2c3nc4ccccc4cc3Sc3cc4ccccc4nc32)nc1`, the growth rises from 54.2% to 93.2%.

Compared with `COc1cc2c(cc1OC)C(=O)/C(=C/c1cccc(OCC(=O)c3ccccc3)c1)C2`, `Cc1ccc2nc(SCC(=O)Nc3ccc(-c4nc5ccccc5s4)c(Cl)c3)[nH]c2c1` is higher in growth: 49.4% for the first, 103% for the second.

Going from `Fc1ccccc1C1c2ccccc2-c2nccn21` (stereo not given) to `Cc1cccc2nnc(-c3ccccc3)n12`, the growth falls from 106% to 98.9%.

`CCOC(=O)C(C(=O)OCC)C1CCCCC1` and `CC1CN(C2CCCCC2)C(=O)NC1=O` (stereo not given) are the same in growth: 104% for the first, 104% for the second.

Going from `CCCn1c(N)c(C(=O)CNc2ccc(I)cc2)c(=O)[nH]c1=O` to `Cc1ccc(N/N=C(/C(=O)c2ccc(Cl)cc2)c2nc(C)cc(=O)[nH]2)cc1`, the growth rises from 61.4% to 118%.

First: CC(=O)Nc1c(Cl)cc2c(c1Cl)Cc1ccccc1-2
Second: Cc1onc(-c2ccccc2Cl)c1C(=O)N[C@@H]1C(=O)N2[C@@H]1SC(C)(C)[C@@H]2C(=O)O
The growth of the first is lower: 98.8% for the first, 100% for the second.

First: Cc1ncc(C(=O)Nc2ccc(CN3CCN(C)CC3)c(C(F)(F)F)c2)cc1C#Cc1cncc2ncccc12
Second: O=C(CC(C(=O)c1ccccc1)N1CCN(Cc2ccccc2)CC1)c1ccccc1 (stereo not given)
The growth of the first is lower: 85.4% for the first, 101% for the second.

Going from `Oc1ccccc1/C=N/N1CCCCCC1` to `O=C(O)CCNS(=O)(=O)c1ccc(-c2ccccc2)cc1`, the growth rises from 97.9% to 127%.

Compared with `N#CC1c2ccccc2C=CN1C(=O)N(c1ccccc1)c1ccccc1` (stereo not given), `ICCC(c1ccccc1)(c1ccccc1)c1ccccc1` is lower in growth: 74.1% for the first, 54.6% for the second.

Going from `OCc1n(Cc2ccc3ccccc3c2)cc[n+]1Cc1ccc2ccccc2c1` to `CC[C@@H](C)/C=C(C)/C=C/C(O)=C1\C(=O)N[C@@H](Cc2ccc(OC(=O)[C@@](OC)(c3ccccc3)C(F)(F)F)cc2)C1=O`, the growth rises from 31.2% to 88.8%.

Compared with `Cc1csc(C#Cc2cncc(O)c2)n1`, `CCN(CC)c1ccc(/C=C/C(=O)c2cccc(NS(C)(=O)=O)c2)cc1` is lower in growth: 113% for the first, 58.3% for the second.

Compared with `C[C@]12CCC(=O)C=C1CC[C@H]1[C@@H]3C[C@@H](O)[C@](O)(C(=O)CO)[C@@]3(C)C[C@H](O)[C@@]12F`, `C/C(=C\CCc1ccoc1)CC/C=C(\C)CCCC1COC(=O)C1` (stereo not given) is higher in growth: 99.4% for the first, 108% for the second.

Work on `C/C(=C\CCc1ccoc1)CC/C=C(\C)CCCN1CCOCC1` yielded a growth of 58.9%.

For `O=C(Nc1nc2c(C(F)(F)F)cccc2s1)c1cc(Cl)ccc1O`, the growth was -13.4% (active).
In the case of `CC(C)=CCNc1ncnc2c1ncn2C1OC(COP(=O)(O)O)C(O)C1O` (stereo not given), the growth is reported as 2.41% (active).
`CCSCC1CC(O)(c2ccccc2)C(c2ccccc2)C(c2ccc(Cl)cc2)O1` (stereo not given) was tested, and the growth was 1.88% (active).
`COc1cccc2c1C(=O)c1c(O)c3c(c(O)c1C2=O)C[C@@](O)(C(C)=O)C[C@@H]3O[C@H]1C[C@H](N)[C@H](O)[C@H](C)O1` was tested, and the growth was -58.8% (active).
With `c1ccc2nc(Cn3c[n+](Cc4ccc5ccccc5n4)c4ccccc43)ccc2c1` the growth was 8.39% (active).

Reference: PubChem BioAssay (NCI)
